Screens deposited in PubChem by The Scripps Research Institute Molecular Screening Center.
hcDAF12 agonist = activates DAF-12 receptor from parasite H. contortus; HEK293 hcDAF-12 lit1-tk-luc reporter, luminescence; 0% DMSO, 100% Δ7-dafachronic acid; actives 1.4% (n = 370,000); activation, % at 6.8 µM; AID 652067;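 active means activation above the mean of all tested compounds plus 3 SD, cut at about 5.5% in these data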;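 further: 100% = response to 3 µM Δ7-dafachronic acid high control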
hgDAF12 agonist = activates the H. glycines DAF-12 receptor ligand-binding domain. actives 1.8% (n = 370,000). HEK293 GAL4-hgDAF12 UAS-luciferase reporter, agonist luminescence; normalized to butyrate control. activation, % at 6.8 µM;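 active means activation above a cutoff set at the mean of all screened compounds plus 3 SD, cut at about 10% in these data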;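 further: 0% = DMSO wells and 100% = sodium butyrate wells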
ssDAF12 agonist = S. stercoralis DAF-12 activation, primary screen; HEK293 ssDAF-12/GRIP1 lit1-tk-luc reporter, luminescence; % of 3 µM dafachronic acid response; activation, % at 6.8 µM; actives 1% (n = 370,000); AID 652126;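 active means activation above the mean over all tested compounds plus 3 SD, cut at about 0.9% in these data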;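 further: 0% = DMSO-only wells and 100% = 3 µM delta7-dafachronic acid wells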
DAX1 inh-1 = NR0B1 (DAX1) inhibition. actives 0.99% (n = 340,000). HEK293 Gal4-DAX1 luciferase reporter, luminescence. P51843. inhibition, % at 6.75 µM;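 active means inhibition above the mean over all tested compounds plus 3 SD, cut at about 4.2% in these data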;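 further: 0% = DAX1-transfected cells with DMSO and 100% = empty-vector control cells with DMSO; inhibition shows as a rise in luminescence from relieved DAX1 repression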
Target sequence (P51843 207-470 limits assumed): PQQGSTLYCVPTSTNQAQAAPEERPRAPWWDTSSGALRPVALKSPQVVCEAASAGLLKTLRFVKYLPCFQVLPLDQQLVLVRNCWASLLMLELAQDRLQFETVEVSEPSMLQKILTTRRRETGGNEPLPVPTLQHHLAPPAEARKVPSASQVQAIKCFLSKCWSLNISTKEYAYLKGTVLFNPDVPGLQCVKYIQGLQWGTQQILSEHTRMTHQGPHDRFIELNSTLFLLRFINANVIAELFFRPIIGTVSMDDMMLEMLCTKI
GAA850 FXN act = activators of GAA850 frataxin (FXN) promoter | HEK293 lucGAA850 FXN promoter luciferase reporter, 24 h; percent of 10 µM SAHA response | actives 0.56% (n = 360,000) | AID 540364 | activation, % at 6 µM;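 active means activation above the average of all compounds screened plus 3 SD, cutoff fixed separately per campaign, cut at about 7.5% in these data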;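 further: 0% = DMSO wells and 100% = 10 µM SAHA wells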
DAX1 inh-2 = DAX1 (NR0B1) inhibition, primary screen; actives 1.1% (n = 370,000); HEK293T StAR-luciferase reporter, SF-1/DAX-1 repression relief; inhibition, % at 6.8 µM;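 active means inhibition above the mean over all tested compounds plus 3 SD, cut at about 3.6% in these data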;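 further: 0% = DAX-1 cells with DMSO and 100% = cells lacking DAX-1 with DMSO; higher inhibition means more luminescence from relief of DAX-1 repression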
GAA30 FXN cntr = activates GAA30 frataxin promoter, counter-screen for GAA850 activators. shares compounds with GAA850 FXN act. HEK293 lucGAA30 FXN promoter luciferase, 24 h; DMSO = 0%, 5 µM ipriflavone = 100%. activation, % at 6 µM. actives 66% (n = 1,900). AID 588350;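 active means mean activation above the mean of solvent-only control wells plus 3 SD, cut at about 22% in these data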;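 further: counterscreen of GAA850 promoter hits where activity marks nonselective or luminescence artifacts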
FXN GAA850 conf = GAA850 FXN promoter activation confirmation. shares compounds with GAA850 FXN act. HEK293 lucGAA850 FXN promoter luciferase reporter, 24 h; 100% = activation by SAHA. activation, % at 6 µM. actives 86% (n = 1,900). AID 588351;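 active means mean activation above a set limit taken from the primary screen, cut at about 8% in these data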;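 further: 0% = DMSO wells and 100% = 10 µM SAHA wells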
DAX1 inh confirm = confirmation of human DAX1 (NR0B1) inhibitors; actives 87% (n = 2,400); inhibition, % at 6.8 µM; HEK293T StAR-promoter luciferase reporter, SF-1/DAX-1 repression; shares compounds with DAX1 inh-2; AID 652134;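 active means inhibition above the average of every tested compound plus 3 SD, cut at about 3.8% in these data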;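 further: 0% = DAX-1 cells with DMSO and 100% = no DAX-1 control cells with DMSO; active compounds raise luminescence by relieving repression of the StAR reporter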
SF1 mutant ctr = counter-screen for DAX1 inhibitors: nonselective inhibitors with SF-1 AF2 mutant. HEK293 StAR-luciferase, luminescence. actives 78% (n = 2,400). inhibition, % at 6.8 µM. AID 652136. shares compounds with DAX1 inh-2;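 active means inhibition above the mean of all tested compounds plus 3 SD, cut at about 3% in these data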;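 further: 0% = DAX-1 transfected cells with DMSO and 100% = cells without DAX-1 with DMSO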
LXR ag = LXR-beta agonism as hcDAF-12 counter-screen. AID 743027. activation, % at 6.8 µM. HEK293 Gal4-LXR tk-luc reporter, luminescence, 24 h; normalized: DMSO 0%, positive control 100%. 3,400 tested, under 10 active. shares compounds with hcDAF12 agonist;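 active means mean percent activation of the reporter above a cutoff set as the average over tested compounds plus their standard deviation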
Target sequence (P55055 whole entry, looked up, the tested form may be a part): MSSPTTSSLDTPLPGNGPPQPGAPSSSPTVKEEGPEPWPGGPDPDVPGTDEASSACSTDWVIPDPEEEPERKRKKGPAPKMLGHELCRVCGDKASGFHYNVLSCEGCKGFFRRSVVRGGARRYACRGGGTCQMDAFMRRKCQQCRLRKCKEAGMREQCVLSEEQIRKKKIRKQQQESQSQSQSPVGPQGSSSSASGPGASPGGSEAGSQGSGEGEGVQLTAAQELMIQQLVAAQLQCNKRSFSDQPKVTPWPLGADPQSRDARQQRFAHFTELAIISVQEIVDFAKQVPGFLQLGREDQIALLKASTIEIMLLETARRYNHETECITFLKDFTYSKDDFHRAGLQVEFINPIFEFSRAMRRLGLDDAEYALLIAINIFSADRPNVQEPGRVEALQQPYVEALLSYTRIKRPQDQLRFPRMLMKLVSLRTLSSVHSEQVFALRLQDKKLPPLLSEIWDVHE
hcDAF12 conf = hcDAF-12 agonism, confirmation assay. shares compounds with hcDAF12 agonist. HEK293 hcDAF-12 lit1-tk-luc reporter, luminescence; % of Δ7-dafachronic acid response. activation, % at 6.8 µM. actives 61% (n = 3,400);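 active means mean activation across triplicate tests above the threshold derived from the earlier primary screen, cut at about 5.5% in these data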;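 further: 0% = DMSO only wells and 100% = 3 µM Δ7-dafachronic acid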
* = called active by the depositor; · = no result given. The list is not random: actives were taken first. Their share in the collection is about 4.5%.

SMILES	hcDAF12 agonist	hgDAF12 agonist	ssDAF12 agonist	DAX1 inh-1	GAA850 FXN act	DAX1 inh-2	GAA30 FXN cntr	FXN GAA850 conf	LXR ag	hcDAF12 conf	others
Nc1c(Br)cc2oc(-c3ccccc3)nc2c1Br	7.4*	8	1.1*	5.0*	7.9*	2	102*	41*	1	17*
Cc1ccc(NC(=O)c2c(Cl)nc3ccccn23)cc1	12*	13*	1.1*	3	10*	3	116*	37*	1	10*
Cc1cc(Cl)c2oc(C(=O)N(C)C3CCOC3)c(C)c2c1 (stereo unspecified)	0	4	0	2	9.8*	6.6*	98*	38*	·	·	DAX1 inh confirm=7.5*;SF1 mutant ctr=2
CC(=O)N(CCCc1ccc(C(C)(C)C)cc1)CCCN(C)C	0	-1	-1	0	-1	0	·	·	·	·
Cc1ccc(S(=O)(=O)/N=C/N(C)C)cc1	1	0	-1	1	0	0	·	·	·	·
CSc1ccc(CC(=O)N2CCC(n3nccc3NC(=O)C3CC3)CC2)cc1	1	12*	0	0	7.7*	6.0*	96*	32*	·	·	DAX1 inh confirm=2;SF1 mutant ctr=3
Cn1c(=O)c2c(nc(SCCN3CCOCC3)n2Cc2ccc(F)cc2)n(C)c1=O	7.8*	10	1	4.4*	9.0*	3	99*	36*	1	7.5*
Cc1ccc(S(=O)(=O)N2CCCC2C(=O)N2CCc3ccccc3C2)cc1C (stereo unspecified)	0	0	0	·	·	0	·	·	·	·
S=c1[nH]nc(-c2cc(-c3ccco3)[nH]n2)n1-c1ccccc1	0	-1	0	-1	0	0	·	·	·	·
CC(=O)N1CCc2c1cccc2S(=O)(=O)NC(CC(C)C)C(=O)Nc1ccc(Cl)c(Cl)c1 (stereo unspecified)	0	-1	-2	·	·	0	·	·	·	·
Nc1nn2cc(-c3ccc(Br)cc3)nc2c2ccccc12	11*	10	1.6*	2	12*	3	120*	50*	1	14*
O=C(Nc1ccccc1C(=O)NC(Cc1ccccc1)C(=O)O)c1ccccc1 (stereo unspecified)	0	4	-1	0	2	0	·	·	·	·
C[C@H]1[C@@H](OC(=O)NCCc2c[nH]c3ccccc23)CC[C@@]23CCCN2C(=O)CCC[C@@H]13	-1	-4	-2	·	·	·	·	·	·	·
O=C(NCc1ccccc1)[C@@H]1CCCN1C(=O)[C@H]1CCCN1C(=O)c1ccccc1F	-1	-1	-1	·	·	1	·	·	·	·
CCCCCn1c(=O)[nH]c2cc(C(=O)O)ccc2c1=O	-2	-2	-2	0	3	0	·	·	·	·
O=C(O)c1cccc(N/N=C/c2sc(N3CCOCC3)nc2-c2ccccc2)c1	7.5*	9	-1	0	11*	1	133*	39*	0	3
CCOC(=O)Cn1cc(CN2C(C(=O)OC)CN(C3CCCC3)CCS2(=O)=O)nn1 (stereo unspecified)	-2	3	0	·	·	0	·	·	·	·
O=C(Nc1ccc(N2CCCCC2)cc1)c1ccc([N+](=O)[O-])o1	7.2*	8	1	0	13*	0	114*	67*	1	5
COC(=O)c1scc(C)c1NC(=O)Cc1ccccc1	-1	2	-1	0	2	-1	·	·	·	·
CCOC(=O)c1c(C)nc(-c2ccccc2)nc1N	9.2*	16*	1.5*	4.8*	8.0*	3	131*	39*	1	14*
CC(OC(=O)CNC(=O)c1ccco1)C(=O)N(C)c1ccccc1 (stereo unspecified)	1	5	-2	1	-1	0	·	·	·	·
Cn1c(/C=N/Nc2nc3ccccc3[nH]2)nc2ccccc21	17*	15*	1.9*	2	8.5*	5.5*	-33	-10	2	8.0*	DAX1 inh confirm=-2;SF1 mutant ctr=-4
O=C(O)c1ccc(N/N=C/c2ccc(-c3ccccc3)cc2)cc1	7.6*	13*	1.3*	5.5*	8.7*	7.7*	88*	31*	1	6.2*	DAX1 inh confirm=19*;SF1 mutant ctr=8.5*
COc1cccc(/C=C/C(=O)c2c(O)cc(C)oc2=O)c1O	5	8	0	2	3	2	·	·	·	·
CCN(CC)CCNC(=O)c1ccc(NC(=O)C2CCN(c3ncnc4sc(C)c(C)c34)CC2)cc1	-2	4	-1	-1	2	0	·	·	·	·
SMILES	hcDAF12 agonist	hgDAF12 agonist	ssDAF12 agonist	DAX1 inh-1	GAA850 FXN act	DAX1 inh-2	GAA30 FXN cntr	FXN GAA850 conf	LXR ag	hcDAF12 conf	others
CCOC(=O)N1CCN(C(=O)C[C@H]2C(=O)N(CCCOC)C3=CCCC[C@@]32C(=O)OCC)CC1	0	-3	0	·	·	-1	·	·	·	·
Cc1nn2c3ccccc3nc2c2ccccc12	7.5*	5	1	1	11*	1	75*	31*	0	7.1*
COC(=O)c1cccc(C(=O)N2CCCC(C(=O)c3ccccc3OC)C2)c1 (stereo unspecified)	-1	1	-1	0	-1	1	·	·	·	·
Cc1ccc(-c2nc(NCc3cccnc3)c3ccccc3n2)cc1	6.8*	0	0	0	7.7*	1	30*	13*	0	4
CC1(C)CC(=O)c2ccc(OCc3ccc([N+](=O)[O-])cc3)cc2O1	17*	10	1.2*	·	8.4*	2	136*	50*	1	11*
CCCCc1ccc(NC(=O)CC(C)(C)C)cc1	7.0*	13*	0	-1	7.8*	2	108*	38*	0	4
Cc1cc(-c2ccc(Cl)cc2)c(C#N)c(N)n1	6.7*	-1	0	0	8.2*	0	16	15*	0	4
